SKN-1 inh – suppressors of acrylamide-induced Pgst-4::GFP reporter in worms, primary screen, SKN-1 inhibitor project, whole organism, uHTS, GFP/RFP fluorescence ratio, strain VP596 | 360,000 tested, 0.49% active | inhibition, % at 21.8 µM | C. elegans VP596 Pgst-4::GFP/RFP ratio, 24 h | AID 624304, 2012;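 active = interference check ratio from 0.5 to 1.5 plus GFP to RFP signal ratio inhibition reaching or exceeding a fixed threshold, cut at about 30% in these data, passing the limit was not always enough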
F508del corr – F508del CFTR correction, initial screen, CFBE line, single point | CFBE cells, YFP halide quenching; stimulated with forskolin plus potentiator P3; % fluorescence drop versus neutral controls | activity (quench increase), % at 7.58 µM | 350,000 tested, 0.36% active | AID 720511, 2013;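 active = mean added fluorescence quench of at least 8% versus neutral control, with both replicates also reaching 8%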;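 note: cells transiently co-express mutant CFTR-F508del with the halide-sensitive YFP; corrector assay measuring rescue of mutant channel to the surface after 24 h compound exposure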
ATG4B inh – ATG4B protease inhibitors, primary screen, biochemical, fluorescence, uHTS; Cysteine protease ATG4B (Homo sapiens), Q9Y4P1; ATG4B cleavage of LC3-PLA2, NBD-HPC fluorescence, 1 h; inhibition, % at 8.33 µM; 340,000 tested, 0.51% active; in the data active = inhibition above about 40%
Target sequence (Q9Y4P1 whole entry, looked up): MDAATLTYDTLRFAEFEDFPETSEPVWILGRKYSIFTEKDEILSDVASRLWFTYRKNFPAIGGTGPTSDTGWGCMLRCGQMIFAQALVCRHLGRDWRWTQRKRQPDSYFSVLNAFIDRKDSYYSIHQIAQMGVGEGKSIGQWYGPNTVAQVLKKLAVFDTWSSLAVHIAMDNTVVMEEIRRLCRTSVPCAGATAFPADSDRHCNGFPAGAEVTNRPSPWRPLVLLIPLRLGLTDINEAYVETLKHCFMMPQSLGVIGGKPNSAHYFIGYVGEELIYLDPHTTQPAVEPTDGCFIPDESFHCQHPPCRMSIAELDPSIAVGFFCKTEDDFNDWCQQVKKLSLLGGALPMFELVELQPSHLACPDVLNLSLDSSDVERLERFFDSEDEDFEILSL
MPTP block – mitochondrial permeability transition pore inhibitors, primary screen, biochemical, isolated mouse mitochondria, absorbance | inhibition, % at 10 µM | 360,000 tested, 1.4% active | AID 602449, 2012 | Ca2+ swelling absorbance, 30 min;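 active = inhibition of 50% or more, scaled per plate between neutral and stimulator controls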
CendR NRP1 mod – modulators of CendR peptide binding to NRP-1, primary screen, biochemical, fluorescence polarization, uHTS | Neuropilin-1 (Homo sapiens), O14786 | FAM-RPARPAR peptide binding to NRP-1 | inhibition, % at 25 µM | 360,000 tested, 0.85% active | AID 602438, 2012;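 active = inhibition or corrected inhibition above about 18%, plus a signal ratio from 0.5 to 1.5, limit read from the data, passing the limit was not always enough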
MPTP counter – fluorescence retest of MPTP screen hits in isolated mitochondria, single concentration; shares compounds with MPTP block; membrane potential, Rhodamine 123 fluorescence; inhibition, % at 10 µM; 5,000 tested, 78% active; AID 624504, 2012; in the data active = inhibition above about 22%
MPTP swell DR – mitochondrial permeability transition pore inhibitors, dose response, biochemical, absorbance, uHTS hits. IC50, µM. shares compounds with MPTP block. isolated mitochondria swelling. 780 tested, 58% active. AID 651561, 2012; in the data active = IC50 below about 20 µM
MPTP cs DR – fluorescent counter-screen in isolated mitochondria, dose response, counter-screen for MPTP inhibitor project, biochemical, fluorescence, uHTS hits | 780 tested, 49% active | shares compounds with MPTP block | IC50, µM | isolated mitochondria counterscreen, fluorescence read-out; in the data active = IC50 below about 80 µM
Of the large screens only hits and unclear results are named; the others gave an inactive call (follow-up assays come after a bar, where shown). Sampled rows, rich in hits. Any-hit rate of the full collection: about 2.7%.

Cc1c(C(=O)Nc2nccs2)oc2ccc(F)cc12	none
Fc1ccc(NC(=S)Nc2cc(-c3ccccc3)[nH]n2)cc1Cl	MPTP block 66.3 | MPTP counter 82.1
Cc1ccc(C2(c3ccc(C)cc3)CC2C(=O)Nc2ccc([N+](=O)[O-])cc2O)cc1 (stereo not given)	MPTP block 82.3 (no result: F508del corr) | MPTP counter 46.8
C[C@@H]1CN([C@@H](C)CO)C(=O)c2cccc(NC(=O)NC3CCCCC3)c2O[C@@H]1CN(C)Cc1ccncc1	none (no result: SKN-1 inh, ATG4B inh, MPTP block, CendR NRP1 mod)
CC/S(=N\S(=O)(=O)c1ccc(C)cc1)c1ccccc1 (stereo not given)	none
CCOC(=O)C1(Cc2cccc(OC)c2)CCN(C/C=C/c2ccccc2)CC1	none
O=C(NCCc1ccc(Cl)cc1)Nc1ccc(Cl)cc1	MPTP block 78 | MPTP counter 98
c1ccc(-c2nnc(CSc3nnc(-c4cccs4)o3)o2)cc1	none (no result: F508del corr)
Cn1ncc(Cl)c1C(=O)N1CCN(c2ccccc2)CC1	none
O=C(CCc1nc2ccccc2c(=O)[nH]1)N1CCN(C/C=C/c2ccccc2)CC1	MPTP block 68 (no result: F508del corr) | MPTP counter 49
Cc1ccc(NC(=O)NCc2ccncc2)cc1Cl	MPTP block 63 (no result: F508del corr) | MPTP counter 79
COc1ccc(C(C)=NNc2ccc([N+](=O)[O-])cc2S(=O)(=O)Nc2ccccc2C(=O)O)c(OC)c1	MPTP block 86 | MPTP counter 38
CN(C)CC(=O)N1CCCCN2[C@H](CO)[C@H](c3ccc(-c4cccc(C(=O)N(C)C)c4)cc3)[C@@H]2C1	none (no result: SKN-1 inh, ATG4B inh, MPTP block, CendR NRP1 mod)
O=C(O)/C=C/C(=O)Nc1ccc(OC(F)(F)F)cc1	none
C[C@@H]1CCCCO[C@H](CN(C)C(=O)c2ccncc2)[C@@H](C)CN([C@H](C)CO)C(=O)c2cc(NS(=O)(=O)c3cn(C)cn3)ccc2O1	none (no result: SKN-1 inh, ATG4B inh, MPTP block, CendR NRP1 mod)
Cc1noc(C)c1S(=O)(=O)Nc1ccc2c(c1)C(=O)N([C@@H](C)CO)C[C@@H](C)[C@H](CN(C)C(=O)c1ccncc1)OCCCC[C@@H](C)O2	none (no result: SKN-1 inh, ATG4B inh, MPTP block, CendR NRP1 mod)
COc1ccc(NC(=O)Nc2ccc3c(c2)C(=O)N([C@H](C)CO)C[C@@H](C)[C@H](CN(C)S(=O)(=O)c2c(C)noc2C)OCCCC[C@H](C)O3)cc1	none (no result: SKN-1 inh, ATG4B inh, MPTP block, CendR NRP1 mod)
Cc1nonc1NC(=O)CSc1nc(CCC2CCCC2)nc2ccccc12	MPTP block 65.8 | MPTP counter 82.0
C[C@@H]1CN([C@@H](C)CO)C(=O)c2cc(C3=CCCCC3)cnc2O[C@@H]1CN(C)C(=O)Cc1cccnc1	none (no result: SKN-1 inh, ATG4B inh, MPTP block, CendR NRP1 mod)
O=C(Nc1ccccc1)Nc1nnc(Cc2ccc([N+](=O)[O-])cc2)s1	MPTP block 93 (no result: F508del corr) | MPTP counter 89
O=C(Nc1cccc(Cl)c1)N1CCSc2cc(Cl)ccc21	MPTP block 76 (no result: F508del corr) | MPTP counter 88
COc1ccc(C(CNC(=O)c2oc3ccc(Br)cc3c2C)N2CCCCC2)cc1 (stereo not given)	MPTP block 86 | MPTP counter inactive | MPTP swell DR 16 | MPTP cs DR inactive
O=C(Nc1cccnc1)Nc1cc(Cl)cc(Cl)c1	MPTP block 89 (no result: F508del corr) | MPTP counter 98
COC(=O)c1cc(NC(=O)c2ccc(-c3ccccc3)cc2)ccc1Cl	none
C/C=C/c1ccccc1[C@H]1[C@@H](C#N)N(C(=O)NC2CCCC2)[C@H]1CO	none (no result: SKN-1 inh, ATG4B inh, MPTP block, CendR NRP1 mod)
CN(C)CC#Cc1ccc([C@H]2[C@H](CO)N3CCCCN(C(=O)NC4CCCC4)C[C@@H]23)cc1	none (no result: SKN-1 inh, ATG4B inh, MPTP block, CendR NRP1 mod)
C[C@H](CO)N1C[C@H](C)[C@H](CN(C)Cc2ccc(Cl)c(Cl)c2)Oc2c(NC(=O)c3ccncc3)cccc2C1=O	none (no result: SKN-1 inh, ATG4B inh, MPTP block, CendR NRP1 mod)
C[C@@H]1CCCCO[C@H](CN(C)C(=O)CCCN(C)C)[C@@H](C)CN([C@H](C)CO)C(=O)c2cc(NC(=O)Nc3cccc4ccccc34)ccc2O1	none (no result: SKN-1 inh, ATG4B inh, MPTP block, CendR NRP1 mod)
CCNC(=S)Nc1ccc(Cl)cc1Cl	none (no result: F508del corr)
Cc1cnc(C(=O)N2CCN(S(=O)(=O)c3cc(C(F)(F)F)cc(C(F)(F)F)c3)CC2)cn1	MPTP block 88 | MPTP counter 105
Cc1ccccc1-c1nsc(SCC(=O)Nc2ccc3c(c2)OCO3)n1	MPTP block 84.1 (no result: F508del corr) | MPTP counter 65.8
O=S(=O)(Nc1nc2ccccc2nc1Nc1cccc(S(=O)(=O)N2CCCCC2)c1)c1ccccc1	MPTP block 55 | MPTP counter 44
Oc1ccc(Cl)cc1N=Cc1sc2ccccc2c1Cl	none
Cc1cc(SCC(=O)N/N=C/c2ccc(O)cc2O)nc2ccccc12	MPTP block 68 | MPTP counter 71
O=C(Nc1ccc([N+](=O)[O-])cc1)N1CCCCC1	MPTP block 94 | MPTP counter 93
O=[N+]([O-])c1ccc(Sc2n[nH]c(-c3ccc(Cl)cc3Cl)n2)nc1	MPTP block 90 (no result: F508del corr) | MPTP counter inactive | MPTP swell DR 20 | MPTP cs DR 5.8
COc1ccc(CN(C)C[C@H]2Oc3c(NC(=O)c4ccc(-c5nccs5)cc4)cccc3C(=O)N([C@@H](C)CO)C[C@H]2C)cc1	none (no result: SKN-1 inh, ATG4B inh, MPTP block, CendR NRP1 mod)
C[C@@H]1CN([C@@H](C)CO)C(=O)c2cccc(N(C)C)c2O[C@H]1CN(C)Cc1ccc2c(c1)OCO2	none (no result: SKN-1 inh, ATG4B inh, MPTP block, CendR NRP1 mod)
CCCC#Cc1ccc2c(c1)O[C@H](CN(C)Cc1ccccc1)[C@H](C)CN([C@@H](C)CO)S2(=O)=O	none (no result: SKN-1 inh, ATG4B inh, MPTP block, CendR NRP1 mod)
Fc1ccc(-c2nc(-c3cccs3)[nH]c2-c2ccc(F)cc2)cc1	MPTP block 77 | MPTP counter 74
CN(c1ccccc1)S(=O)(=O)c1ccc(Cl)c(C(=O)Nc2ccc(N3CCOCC3)cc2)c1	none
O=C([C@H]1[C@H](CO)[C@H]2Cn3c(cccc3=O)[C@@H]1N2CC1CCCC1)N1CCCCC1	none (no result: SKN-1 inh, ATG4B inh, MPTP block, CendR NRP1 mod)
Cc1c(Cl)cccc1NCC(=O)Nc1ccc(Cl)cc1F	MPTP block 56.7 (no result: F508del corr) | MPTP counter 57.0
N#CC1(C#N)CC(C=O)=C(N)C1(C#N)CC(=O)C12CC3CC(CC(C3)C1)C2 (stereo not given)	MPTP block 72.7 (no result: F508del corr) | MPTP counter 55.1
Cc1ccc(S(=O)(=O)N(C)C[C@H]2Oc3ccc(NC(=O)c4ccncc4)cc3CC(=O)N([C@H](C)CO)C[C@H]2C)cc1	none (no result: SKN-1 inh, ATG4B inh, MPTP block, CendR NRP1 mod)
CCOC(=O)C1(Cc2cccc(OC)c2)CCN(C/C=C/c2ccc(OC)cc2)CC1	MPTP block 80 | MPTP counter 79
O=C(Cn1ccc(NC(=O)OCc2ccccc2)nc1=O)NCCCc1ccccc1	none

Source: PubChem (several laboratories)
